Screening results as filed in PubChem.
Sampled rows, rich in hits. Any-hit rate of the full collection: about 1.5%.
PI4K2A block – blocks human PI4K2A kinase activity; actives 0.13% (n = 420,000); AID 1346378; purified PI4K2A, ADP-Glo luminescence, 1 h; stronger effect = lower value; activity change, negative = inhibition, % at 76.9 µM; in the data active = activity change below about -50%; inconclusive = mostly about -30% to -49%
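PI4K2A activity was measured by ADP-Glo luminescence: enzyme (4 ug/mL stock) and phosphatidylinositol (1.2 mM stock) in Tris pH 7.5/MgCl2/EGTA/Triton X-100 buffer were reacted with ATP (300 microM stock) for one hour at ambient temperature.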
Giardia killer – kills Giardia lamblia; actives 0.15% (n = 340,000); activity change, % at 7.66 µM, hits read low; Giardia lamblia trophozoite viability; in the data active = activity change below about -80%; inconclusive = between about -30% and that limit;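 note: parasites exposed to compound for two days anaerobically before the ATP read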
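Trophozoites 100 cells/well + cpd; 48 hrs, 37 deg C, anaerobic. ATPLite 1-Step added, 15-30 min RT, luminescence read (ATP-based viability).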
TrxR1 substrate – substrates of rat thioredoxin reductase 1. Potency, µM (top dose mostly 114 µM). purified TrxR1 substrate turnover, NADPH consumption readout. actives 0.01% (n = 390,000). AID 588456. O89049; note: nearly all actives have a fitted effect of over 50% in size
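Rat TrxR1, dispensed at 90 nM, was prereduced with 400 uM NADPH (final) for 5 min at ~22 deg C, then incubated with compound 15 min before 400 uM selenite. A first-read NADPH fluorescence drop versus no-compound background flagged substrates.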
GALK inhibitor – blocks human galactokinase activity | actives 0.007% (n = 270,000) | AID 1868 | Potency, µM (highest dose often 57.5 µM), actives largely listed as inhibitors | Purified GALK, Kinase-Glo residual ATP luminescence | P51570
Target sequence (P51570 whole entry, looked up): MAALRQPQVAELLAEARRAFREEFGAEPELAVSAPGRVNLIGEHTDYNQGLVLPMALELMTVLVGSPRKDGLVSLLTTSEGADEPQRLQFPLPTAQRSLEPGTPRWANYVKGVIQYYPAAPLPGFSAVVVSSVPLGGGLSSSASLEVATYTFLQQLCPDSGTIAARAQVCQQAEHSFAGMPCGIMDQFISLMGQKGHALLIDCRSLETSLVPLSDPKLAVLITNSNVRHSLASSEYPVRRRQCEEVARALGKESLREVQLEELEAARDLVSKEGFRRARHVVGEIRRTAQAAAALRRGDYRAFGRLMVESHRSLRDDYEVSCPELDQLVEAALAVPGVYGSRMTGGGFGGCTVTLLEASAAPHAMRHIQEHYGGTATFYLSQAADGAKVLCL
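Compounds were pin-transferred into ATP buffer (35 uM final), then GALK plus galactose (5 nM, 100 uM final) was added. After 1 h at room temperature, Kinase-Glo Plus was added and luminescence read after 10 min.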
TrxR1 inh – inhibitors of rat thioredoxin reductase 1 | O89049 | recombinant rTrxR1, NADPH fluorescence consumption, selenite substrate | Potency, µM (highest dose often 114 µM), hits mostly inhibitors | actives 1% (n = 390,000); note: nearly all actives have a fitted effect of over 65% in size
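Rat TrxR1 (90 nM in the dispensed reagent) was pre-reduced with 400 uM NADPH for 5 min at room temperature, then incubated with compound for 15 min. After 400 uM selenite was added, NADPH fluorescence (Ex 340/Em 450 nm) was followed for 8 min.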
Coupling enz – inhibits coupling enzyme system, counter-screen for aldolase hits | coupling enzyme system counterscreen, AmpLite Red fluorescence | activity change, negative = inhibition, % at 58.2 µM, hits read low | actives 0.67% (n = 290,000); in the data active = activity change below about -30%
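Coupling enzymes only (glyceraldehyde-3-phosphate) + compound, at 57.5 uM final, 10 min RT; add substrate/coupling/AmpLite Red mix, 20 min RT; fluorescence ex 525/em 598 nm. Actives flag coupling-system interference.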
Hits are given with their value; i = inactive; ? = inconclusive; nt = not tested or not shown; ! = not active in a repeat; [ ] = remark or other dose. Unless noted, calls come from the whole dose curve; as a rule, active = well fitted curve in the direction sought with a large enough effect; inconclusive = small, poorly fitted or top-dose-only effect, or another doubt; inactive = no such curve, though single readings can be large; an effect the other way counts as inactive or inconclusive.

SMILES	PI4K2A block	Giardia killer	TrxR1 substrate	GALK inhibitor	TrxR1 inh	Coupling enz
NC(CO)C(=O)NNCc1ccc(O)c(O)c1O (centres undefined)	i	i	i	i	6µM	-53!
Cc1cccc(OCCSc2nc3ccc(NC(=O)c4cccs4)cc3s2)c1	i	nt	i	nt	i	nt
O=C(c1ccc2c(c1)N(Cc1ccccc1F)C(=O)c1ccccc1S2)N1CCOCC1	i	i	i	i	i	-41.9
Cc1onc(-c2ccccc2)c1C(=O)n1nnc2ccccc21	i	i	i	i	?	i
CCOC(=O)[C@]12CCCC3=C1N(CCC3)C(=O)[C@@H](CC(=O)N1CCN(C(=O)c3ccco3)CC1)C2	i	nt	nt	nt	nt	nt
C(=C\c1ccc2ccccc2n1)/c1ccccc1	?	i	?	i	?	i
COc1cc(O)c(C(C)=O)c(OC)c1	i	i	i	nt	i	i
O=C(O)/C=C/C(=O)Nc1ccc(N2CCOCC2)nc1N1CCOCC1	i	i	i	i	16µM	i
CCCOc1ccc(C(=O)CCN2CCCCC2)cc1	i	i	i	i	?	i
CNC(=O)C1CCC(Cn2c(=O)c3sccc3n(CC(=O)Nc3cc(C)cc(C)c3)c2=O)CC1 (centres undefined)	i	nt	i	nt	i	nt
CC(C)(C)c1ccc(C(=O)C[n+]2cccc(Br)c2)cc1	nt	nt	i	nt	i	nt
CCN(CC)c1c2c(c(C#N)c3nc4ccccc4n13)CCC2	i	i	i	i	?	i
C/C=C(\C)C(=O)N1CC2(CC(c3cccc(NC(=O)COc4ccc(Cl)cc4)c3)=NO2)C[C@@H]1C(N)=O (some centres undefined)	i	i	i	i	i	i
ClCc1cc2ccccc2nc1Cl	i	i	i	i	i	i
N#Cc1nc(COc2ccccc2Cl)oc1NCc1cccnc1	i	i	i	i	35µM	i
COCCCn1[nH]c2c3c(ccc2c1=O)C(=O)c1ccccc1C3=O	i	-93	i	i	i	-49
CCOc1ccccc1N1C(=O)CC(Sc2n[nH]c(-c3ccccc3)n2)C1=O (centres undefined)	i	i	i	i	1µM	i
CC(C)Cn1c(C(C)C)nc([N+](=O)[O-])c1S(=O)(=O)c1ccc(F)cc1	i	i	i	i	?	i
O=C(Nc1ccc(N2CCOCC2)cc1)Nc1ccc2nc(-c3ccco3)c(-c3ccco3)nc2c1	i	i	i	i	i	i
Clc1ccc(C2Nc3cccc4cccc(c34)N2)cc1Cl	i	i	i	i	44.7µM	i
CCCc1nc([N+](=O)[O-])c(S(=O)(=O)c2ccccc2)n1CC(C)C	i	i	i	nt	2.8µM	i
COC(=O)[C@H](CCSC)NC(=O)c1ccc(NC[C@@H](N)CS)cc1-c1ccccc1	nt	nt	nt	nt	nt	i
Cc1cccc(N2CCN(C(=O)c3nn(C)c4c3CSc3ccccc3-4)CC2C)c1 (centres undefined)	i	nt	i	nt	i	nt
COc1cccc(CN=c2c([N+](=O)[O-])nn(-c3ccccc3C)n2O)c1	i	-109	i	i	i	i
CCOc1ccc(CNC(=O)CSc2c3c(nc4cc(Cl)ccc24)CCCC3)cc1	i	nt	i	nt	i	nt
SMILES	PI4K2A block	Giardia killer	TrxR1 substrate	GALK inhibitor	TrxR1 inh	Coupling enz
O=C1C=CC(=O)N1Cc1cccnc1	i	i	i	nt	79µM	nt
COc1cc(/C=C2\C(=O)N(c3ccc(S(N)(=O)=O)cc3)N=C2C)ccc1OC(=O)c1ccco1	-52	i	i	i	i	i
COc1ccc(N2CCN(CCCNC(=O)c3nnc(Cc4ccc(F)cc4)o3)CC2)cc1	i	nt	i	nt	i	nt
O=c1c2ccccc2cnn1-c1nc2ccccc2[nH]1	-73	-91	i	i	i	i
CCS(=O)(=O)c1ncc(Cl)c(C(=O)N(Cc2ccccc2)c2ccc(OC)cc2)n1	i	nt	i	nt	3.5µM	nt
COc1cc(CN2CCN(C(=O)c3cccc4ccccc34)CC2)cc(OC)c1O	i	i	i	i	50µM	i
CC(C)(C)OC(=O)N(c1cccc2cccnc12)S(=O)(=O)c1ccccc1Br	nt	i	i[0.457 µM]	nt	i	nt
CCC(Sc1nc(-c2ccccc2)[nH]c1S(=O)(=O)c1ccc(C)cc1)C(=O)O (centres undefined)	i	nt	i	nt	i	nt
O=C(O)c1ccc2nc(-c3ccco3)c(-c3ccco3)nc2c1	i	i	i	i	2.2µM	-35
CCOC(=O)c1c(-c2ccccc2)csc1NC(=O)c1nc(S(=O)(=O)CC)ncc1Cl	i	nt	i	nt	3.2µM	nt
COc1cc2c(cc1OC)-c1c(OC)c(OC)cc3ccnc(c13)C2=O	i	-84	i	nt	i	-34!
COc1cc(/C=N/Nc2nncn2N)ccc1OCc1c(C)no[n+]1[O-]	i	i	i	i	i	-38
CCS(=O)(=O)N1CCCc2cc(C(=O)Nc3cc([N+](=O)[O-])ccc3C)ccc21	i	nt	i	nt	i	nt
COCC(=O)Nc1nc2n(n1)C(c1ccc(Cl)cc1)CC(c1ccc(OC)cc1)N2 (centres undefined)	i	i	i	i	18µM	i
CC1CCN(c2nc(-c3ccco3)c3c(c2C#N)CC(C)(C)OC3)CC1	i	i	i	i	8.9µM	i
Cc1ccc(N/N=C/c2c(C)c(C#N)c(=O)n(C)c2O)cc1C	i	i	i	i	i	-58
Cc1cccc(N2CCN(Cc3ccc([N+](=O)[O-])o3)CC2)c1C	i	-86	i	i	?	i
CCN(CC)c1ccc(C(=C2C=CC(=[N+](CC)CC)C=C2)c2ccccc2)cc1	i	i	i	nt	40µM	i
COc1cccc2sc(N3CCN(C(=O)c4ccc([N+](=O)[O-])o4)CC3)nc12	i	-87	i	nt	?	nt
O=C(NCc1ccccc1)[C@]1(C(F)(F)F)C[C@H](CCCO)CCCO1	nt	i	i	nt	i	i
